Data: the OligoGym collection

molecular target: IKBKAP; experiment: pooled miR-30 sensor sort-seq; sequence = guide strand; details: shRNA
Note: reference of the scale not given here.

Sequence | sensor-assay potency score (higher = more potent)
TAATTCATTAACATCTACCAGA | -0.538
TTCTTCTGTTGATCTTTGGTGG | -0.174
TATTTGTCTATAGTAAACCGCT | -0.467
TTTGTCTATAGTAAACCGCTGA | -0.157
TAGCATCGCAGACAAGGTCTAT | -0.408
TTGTCTATAGTAAACCGCTGAT | -0.619
TTGAATATCCCTGAACTCCAGG | -0.562
TCTTCGTGACATCTTCTTCTTT | -0.422
TTCTGAACCAATGAGCACCGTC | -0.483
TTGCAGTAGAATTGGGACCTAG | -0.443
TATAACTTCAGAGCTTCGTTAT | -0.855

molecular target: IKBKB; experiment: as above; details: shRNA

Sequence | sensor-assay potency score (higher = more potent)
TTGCTCCTCTAGGTCGTCCAGC | -1.32
TTGAAAACTTCACCGTTCCATT | -0.697
TCTTCTTCCGTCTGTAACCAGC | -1.13
TTTTGTGTATTAACCTCTGTTC | -0.501
TAAGTCCACAATGTCGGTCTGC | -0.424
TTGCTTGCTCCTCTAGGTCGTC | -0.796
TTGCTCGCTGTACTTCTCCAGG | -0.598
TTCGCTAACAACAATGTCCACC | -0.709
TAGTCTCCTGTACAGCTCCCTT | -1.81
TTTCCTGATTGTGCCATCGGAT | -0.945
TAAGTTTAAGATGTCATCCAGG | -0.453
TTTGAATTGGACACTGTCCAGT | -0.0592

molecular target: IKBKG; experiment: as above; details: shRNA

Sequence | sensor-assay potency score (higher = more potent)
TTTGAGATCTTCCAGCTGCATT | -1.36
TGTGGTTGTCGTATTCTTGGAA | 0.455
TTATCGATCACCTCCTGTTTGG | -0.717
TCGTATTCTTGGAAGAGCTGGT | 0.277
TTCCTCATGTCCTCGATCCTGG | -0.0606
TACGTCCTGATCTGCTGCCGGG | -1.55
TTCAGTTTGCTGTACTCCCTCT | -0.286
TCACAATCTTGTGCTGCTCGGC | -0.555
TTGGAAATGCAGAAGCTCCTCG | 0.49
TTTGCTGTACTCCCTCTGCAGC | -0.913
TTAGTGGCAGCCTCCAAGCGAC | -1.14
TTGCACATGAGGAACTCCTTCT | 0.171

molecular target: IL10; experiment: as above; details: shRNA

Sequence | sensor-assay potency score (higher = more potent)
TTTAACAACAAGTTGTCCAGCT | 0.786
AAGAAAGTCTTCACTCTGCTGA | 0.0469
AACAACAAGTTGTCCAGCTGAT | 0.182
TTGCTCTTGTTTTCACAGGGAA | -0.544
TTTCACAGGGAAGAAATCGATG | -0.836
